In article PMC5540273 (PLoS ONE, 2017):

Tests used:
DLK = test system: T1, DLK
T1 construct: gene MAP3K12

CTK = test system: T2, CTK
T2 construct: gene MATK

DCAMKL1 = test system: T3, DCAMKL1
T3 construct: gene DCLK1

DCAMKL3 = test system: T4, DCAMKL3
T4 construct: gene DCLK3
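Also: kd values determined as follow-up on hits from a single-replicate KINOMEscan panel screen.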

Structure (SMILES): CC(C)N1CCC(n2cnc(-c3ccc(F)cc3)c2-c2ccnc(N)n2)CC1 [SB-223132]
- Kd (CSNK1A1): 59 nM
- Kd (CSNK1D): 39 nM
- Kd (CSNK1E): 230 nM

Structure (SMILES): COc1cc2c(Nc3cccc(NC(=O)c4ccccc4)c3)ncnc2cc1OCCCN1CCOCC1 [GSK223810]
- Kd (CSF1R): 420 nM

Structure (SMILES): Fc1cccc(COc2ccc(Nc3ncnc4sc(-c5ccc[nH]5)cc34)cc2Cl)c1 [GW707818]
- Kd (CLK4): > 10000 nM

Structure (SMILES): CCc1nc(-c2cccc(C)c2)c(-c2ccnc(NC(=O)c3ccccc3)c2)s1
- Kd (CSNK1A1): 1400 nM
- Kd (CSNK1D): 690 nM
- Kd (CSNK1E): 880 nM

Structure (SMILES): Cc1ccc(C)c(NC(=O)NCCNc2ccnc(Nc3ccc(F)cc3)n2)c1 [GSK1379878]
- Kd (CSK): > 10000 nM

Structure (SMILES): Nc1nc(-c2cccnc2)c(-c2ccnc3ccccc23)s1 [GW684083]
- Kd (CLK3): > 10000 nM

Structure (SMILES): Nc1nc(-c2ccccn2)c(-c2ccnc3ccccc23)s1 [GW548057]
- Kd (CSNK1A1): 1200 nM
- Kd (CSNK1D): 1800 nM

Structure (SMILES): CSc1nn2c(=O)cc(N3CCOCC3)nc2n1Cc1cccc(Cl)c1Cl [GSK2347225]
- Kd (CLK3): > 10000 nM
- Kd (CSNK1E): > 10000 nM
- Kd (DLK): > 10000 nM

Structure (SMILES): Cn1ccc2ncnc(Oc3ccc(NC(=O)Nc4cccnc4)c(Cl)c3)c21
- Kd (CSF1R): 290 nM
- Kd (DDR1): 57 nM
- Kd (DDR2): 76 nM

Structure (SMILES): COc1ccc(NC(=O)c2ccc(-c3cc(-c4nnc(C)o4)ccc3C)cc2)cc1 [GW595885]
- Kd (CLK3): > 10000 nM

Structure (SMILES): O=C(NCCCN1CCCC1=O)c1cnc(NCc2cc(Cl)ccc2Cl)nc1NC1CCNCC1
- Kd (CSF1R): > 10000 nM
- Kd (CSNK1E): 230 nM

Structure (SMILES): Nc1nccc2scc(-c3ccc4c(c3)CCN4C(=O)Cc3cc(F)ccc3F)c12 [GSK2587663]
- Kd (CLK3): > 10000 nM

Structure (SMILES): Cc1ccc(NC(=O)c2cccc(C#N)c2)cc1-c1ccc(C(=O)Nc2ccncc2)cc1 [GSK1398463]
- Kd (CSF1R): 780 nM
- Kd (DDR1): 22 nM
- Kd (DDR2): 140 nM

Structure (SMILES): c1ccc(-c2ccc3c(-c4ccnc(Nc5ccc6c(c5)OCCO6)n4)cnn3n2)cc1 [GW818941]
- Kd (CSK): > 10000 nM

Structure (SMILES): CNc1nccc(-c2c(-c3ccc(F)cc3)ncn2C2CCN(C)CC2)n1 [SB-222903]
- Kd (CSNK1A1): 24 nM
- Kd (CSNK1D): 5.7 nM
- Kd (CSNK1E): 17 nM

Structure (SMILES): CSc1ccc(NC2=C(c3ccccc3Cl)C(=O)NC2=O)cc1 [SB-342411]
- Kd (CLK2): 460 nM

Structure (SMILES): CN1c2ccc(-c3ccc(C(=O)NCCO)cc3)cc2-c2[nH]ncc2S1(=O)=O
- Kd (CLK2): 700 nM

Structure (SMILES): COc1ccc(NC(=O)Nc2ccc(C)c(-c3ccc(C(=O)Nc4ccncc4)cc3)c2)cc1 [GSK1398475]
- Kd (CSF1R): 1800 nM
- Kd (DDR1): 860 nM

Structure (SMILES): CN1CCC(n2cnc(-c3ccc(F)cc3)c2-c2ccnc(NC3CCNCC3)n2)CC1 [SB-229482]
- Kd (CSNK1A1): 160 nM
- Kd (CSNK1D): 89 nM
- Kd (CSNK1E): 210 nM

Structure (SMILES): Fc1ccc(-c2ncn(CCCNCc3ccccc3)c2-c2ccncc2)cc1
- Kd (CSNK1A1): 210 nM
- Kd (CSNK1D): 47 nM
- Kd (CSNK1E): 130 nM

Structure (SMILES): COc1ccc(Nc2nccc(N3CCC(NC(=O)Nc4ccc5c(c4)OCO5)C3)n2)cc1 (centres unmarked) [GSK1379745]
- Kd (CSNK1D): > 10000 nM

Structure (SMILES): FC(F)(F)c1cc(Nc2nccc(-c3c(-c4ccc(Cl)cc4)nn4ncccc34)n2)ccc1Cl [GW829351]
- Kd (CSNK1D): 2200 nM

Structure (SMILES): COC(=O)c1c(-c2ccccc2)c2cc(Cl)ccc2c(=O)n1Cc1ccc(S(C)(=O)=O)cc1
- Kd (CSNK1G1): > 10000 nM

Structure (SMILES): O=C(Nc1ccccc1F)NC1CCN(c2ccnc(Nc3ccc(F)cc3)n2)C1 (centres unmarked) [GSK1379722]
- Kd (CSNK1G2): > 10000 nM

Structure (SMILES): Nc1nc(-c2ccc3c(N)n[nH]c3c2)cc(N2CCC[C@@H](C(=O)Nc3ccccc3)C2)n1.O=C(O)C(F)(F)F.O=C(O)C(F)(F)F [GSK2288359]
- Kd (CSNK1G2): > 10000 nM

Structure (SMILES): Cc1cccc(-c2nc(Nc3ccc4[nH]nnc4c3)c3ccccc3n2)n1 [GW867587]
- Kd (CSNK2A1): 770 nM

Structure (SMILES): O=C(Nc1ccccc1)Nc1ccc(Oc2ccc3nccn3n2)cc1
- Kd (CTK): > 10000 nM
- Kd (DDR2): 3 nM

Structure (SMILES): COC(=O)c1cccc(NC(=O)NCCNc2ccnc(Nc3ccc(F)cc3)n2)c1 [GSK1379883]
- Kd (DCAMKL1): > 10000 nM

Structure (SMILES): C[C@@H]1CCN(C(=O)CO)C[C@@H]1N(C)c1ncnc2[nH]ccc12
- Kd (DCAMKL3): 240 nM

Structure (SMILES): Clc1ccc(-c2cc(-c3c[nH]nc3-c3ccccn3)ccn2)cc1 [GW681251]
- Kd (DLK): > 10000 nM
